# Shown are actives, neighbours in structure and some others; about 7% of the full set was active somewhere.
# IL1B secr inh: inflammasome signaling inhibition, IL-1 beta readout | THP-1 LPS/ATP IL-1B secretion, AlphaLISA, 16 h; active compounds read low | activity change, % at 57.5 µM | 360,000 compounds, 4.7% hits; in the data active = activity change below about -50%; inconclusive = mostly about -30% to -49%; also: % is scaled to controls: 0 for no effect and ±100 for the full control effect
#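 THP-1 cells pretreated 1 hr with compounds (up to 57.5 uM final), then stimulated with LPS (250 ng/mL final) plus ATP (1.25 mM final); secreted IL-1B measured by AlphaLISA after 16 hr, decreased signal indicating inhibition.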
# DRD3 agonist: agonists of human D3 dopamine receptor. P35462. AID 652048. D3R DiscoveRx beta-arrestin cells, luminescence, 90 min. 410,000 compounds, 0.58% hits. max activation, %; in the data active = max activation above about 30%; also: 0% is about no effect
# Target sequence (P35462 whole entry, looked up): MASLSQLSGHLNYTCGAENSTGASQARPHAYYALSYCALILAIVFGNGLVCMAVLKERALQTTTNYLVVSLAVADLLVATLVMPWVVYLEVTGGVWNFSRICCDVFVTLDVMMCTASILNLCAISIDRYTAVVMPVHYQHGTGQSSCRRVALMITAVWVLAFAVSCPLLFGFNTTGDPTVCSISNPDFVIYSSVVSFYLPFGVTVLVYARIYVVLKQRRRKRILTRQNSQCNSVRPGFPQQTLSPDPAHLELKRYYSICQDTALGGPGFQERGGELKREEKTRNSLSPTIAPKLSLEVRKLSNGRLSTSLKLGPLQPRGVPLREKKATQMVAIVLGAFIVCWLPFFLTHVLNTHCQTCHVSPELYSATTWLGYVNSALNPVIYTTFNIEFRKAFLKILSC
#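 Agonist mode: compounds and dopamine controls were applied to plated cells for 90 min at 37 degrees C after an overnight attachment at 1500 cells/well. Luminescent read-out followed 30 - 60 minutes at room temperature with DiscoveRx detection reagent.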
# Integrin act MD: activates integrin-mediated alleviation for muscular dystrophy; alpha7betagal myoblasts, beta-gal FDG fluorescence, 48 h; Potency, µM (series often up to 38.3 µM), without a hit: at the top dose activation, actives largely listed as activators; 350,000 compounds, 0.064% hits; AID 624291;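 also: potency is read from the fitted curve at half-maximal effect; 100% = response of the positive control SU9516; nearly all actives have a fitted effect of over 60% in size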
#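 alpha7betagal+/- myoblasts (passage 13, 250/well) treated 48 h at 37C with compounds at 1:260 dilution of DMSO stock. Lysed, then beta-galactosidase activity read as FDG fluorescence (ex 480/em 540) after 30 min, with pre-read for autofluorescence.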
# ATXN2 expr inh: ATXN2 expression inhibition; 360,000 compounds, 0.72% hits; Potency, µM (series often up to 57 µM), for inactives: at the highest dose activity change, negative = inhibition, usual class: inhibitors; HEK-293 ATXN2-luciferase reporter, luminescence, 24 h; also: potency is read from the fitted curve at half-maximal effect; % is scaled to controls: 0 for no effect and ±100 for the full control effect; nearly all actives have a fitted effect of over 55% in size
#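 ATXN2-luciferase reporter cells (luciferase flanked by upstream and downstream ATXN2 gene portions) were treated 24 h at 37 °C with compounds at up to 57 uM. SteadyGlo luminescence gave expression; GF-AFC fluorescence gave viability.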
# ATXN viability: viability counter-screen for ATXN expression inhibitors | S2 cells (HEK-293 line with an ATXN2-luciferase reporter) viability, CellTiter-Fluor protease fluorescence, 24 h | Potency, µM (highest dose often 56.7 µM), hits mostly cytotoxic | 400,000 compounds, 0.49% hits; also: potency is read from the fitted curve at half-maximal effect; nearly all actives have a fitted effect of over 40% in size
# D3 antag: antagonists of human D3 dopamine receptor; 360,000 compounds, 2.5% hits; P35462; max response, negative = inhibition, %; D3R cells, DiscoveRx beta-arrestin luminescence, antagonist mode; active compounds read low; in the data active = max response below about -50%; inconclusive = no clear call, values can overlap the other calls; also: % is scaled to controls: 0 for no effect and ±100 for the full control effect
#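 Cells expressing the human receptor were seeded at 1500 cells/well, incubated overnight at 37 degrees C in 5% CO2, then exposed to library compounds with dopamine controls for 90 minutes at 37 degrees C before luminescent detection.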
# Active calls of the source: *; i = inactive; u = inconclusive; x = not tested or not shown; [ ] = dose if it differs, or a comment. Unless noted, calls follow the shape of the dose curve; as a rule, active = well fitted curve in the direction sought with a large enough effect; inconclusive = small, poorly fitted or top-dose-only effect, or another doubt; inactive = no such curve, though single readings can be large; an effect the other way counts as inactive or inconclusive.
SMILES,IL1B secr inh,DRD3 agonist,Integrin act MD,ATXN2 expr inh,ATXN viability,D3 antag
COc1ccccc1NNC(=O)c1cc(C(C)(C)C)nn1Cc1ccccc1,-56*,7,12%,34%,i,23
Cc1noc(C)c1NC(=O)N(C)C[C@H]1Oc2ccc(NC(=O)Nc3ccccc3)cc2C(=O)N([C@H](C)CO)C[C@@H]1C,43,6,-4%,4%,i,24
COc1ccc(CNCC(O)(c2ccccc2)c2ccc(Cl)cc2)cc1 (centres undefined),0,0,-57%,u,i,u
O=C(COC(=O)c1cc(S(=O)(=O)N2CCOCC2)c(Cl)cc1Cl)c1ccc[nH]1,-99*,-10,-18%,12%,i,-19
[O-]C1=N/[N+](=C/c2ccccc2Cl)CC1,4,-4,7%,4%,i,16
Cc1ccccc1C(=O)OCC(=O)N(C)c1c(N)n(Cc2ccccc2)c(=O)[nH]c1=O,-4,5,20%,2%,i,5
CS(=O)(=O)c1ccc(-c2cc(NC=O)c3ncc(-c4ccc(F)cc4)n3c2)cc1,-14,4,x,-19%,u,3
CCN(CC)CCOc1ccc(Nc2ncc3cc(-c4c(Cl)cccc4Cl)c(=O)n(C)c3n2)cc1,x,x,x,1.7µM*,x,x
Cc1nn(-c2ccccc2)c2c1C(O)n1c(nc3ccccc31)S2 (centres undefined),-86*,23,2%,u,u,20
O=C(/C=C\c1ccco1)c1ccc(NC(=O)c2ccco2)cc1,-18,10,-38%,6%,i,-23
N#Cc1ccccc1/C=N/Nc1nc(-c2ccccc2)c2cc(Cl)ccc2n1,-15,-3,16%,u,u,-21
CC(C)CC(NS(=O)(=O)c1cc(C(=O)O)ccc1Cl)C(=O)O (centres undefined),22,9,-25%,2%,i,-15
C/C(=N\Nc1cc(C)nc(-c2ccccc2O)n1)c1ccccc1,-68*,14,-5%,2%,i,77
COc1ccc(COc2cccnc2N)cc1,-1,-1,u,14%,i,10
O=C(CCl)Nc1cc(-c2ccccc2)nn1-c1ccccc1,-105*,3,-65%,u,32µM*,u
COC(=O)c1cccc2c1NC(=O)C2=O,17,-14,-57%,-12%,i,-75*
Cc1cccc2c1-c1sc(C(=O)NCCCN3CCC(C)CC3)cc1CO2,u,-15,-58%,u,u,-95*
C=CCc1cccc2cc(C(=O)NCCc3c(C)[nH]c4c(C)cccc34)c(=O)oc12,x,6,x,10%,i,x
Cc1ccc(C(=O)N/C(=C/c2ccc(N(C)C)cc2)C(=O)NCC2CCCO2)cc1 (centres undefined),-2,35*,-42%,-22%,i,9
CCc1nc2c(OCCC3CCCCC3)cccn2c1N(C)C(=O)c1ccccc1F,u,-19,x,u,u,-57*
Cc1cc2cc(C(=O)N3CCc4c([nH]c5ccccc45)C3c3ccccn3)ccc2o1 (centres undefined),-25,1,7%,-23%,u,-2
O=C(NCCN1CCC(n2c(=O)[nH]c3ccccc32)CC1)c1cc(F)cc(F)c1,-53*,-11,x,0%,i,-101*
Cc1ccc(N/C(N)=N/c2nc3c(c(=O)[nH]2)CCCC3)c(C)c1,-20,-4,10%,-8%,i,u
CN(C)C(CNC(=O)c1ccc(C(=O)c2ccccc2)cc1)c1ccccc1 (centres undefined),-19,-19,-44%,4%,i,-57*
COc1cn(-c2ccccc2)nc1C(=O)Nc1ccccc1,-55*,-2,-22%,29%,i,-1
Cc1c(Cl)cccc1NC(=O)Cn1c(=O)n(Cc2ccco2)c(=O)c2oc3ccccc3c21,x,-8,x,10%,i,x
CN1CCc2nc(SCC(=O)Nc3ccc(Cl)cc3)c(C#N)cc2C1,-7,-25,-10%,0%,i,-60*
Nc1cc(Cl)cc2c1-c1ccc(Cl)cc1C2,8,0,-6%,-6%,i,22

# Compound activity from PubChem.
